Compound activity deposited in PubChem BioAssay by National Center for Advancing Translational Sciences (NCATS).
The list is not random: actives were taken first. Their share in the collection is about 7.8%.
Vaccinia Venus: vaccinia inhibition (Venus reporter). 330,000 tested, 0.46% active. Potency, µM (highest dose often 36.5 µM), for the others: top-dose activity change, negative = inhibition, hits mostly inhibitors. Vaccinia virus Venus reporter expression, fluorescence; calls by dose curve; tested in A549 cells; note: potency is the fitted concentration of half-maximal effect; nearly all actives have a fitted effect of over 30% in size
LASV entry inh: blocks Lassa virus binding to or entry into cells; Potency, µM (doses to about 37.9 µM), inactives show at the highest dose activity change, negative = inhibition, usual class: inhibitors; Lassa virus pseudotype entry inhibition, cell reporter; 300,000 tested, 1.2% active; AID 540256; calls by dose curve; tested in HEK293 cells; note: potency is the fitted concentration of half-maximal effect; nearly all actives have a fitted effect of over 50% in size
VACV mCherry inh: inhibitors of vaccinia virus infection (mCherry reporter signal); Vaccinia virus mCherry reporter infection, fluorescence; Potency, µM (doses to about 36.5 µM), inactives show top-dose activity change, negative = inhibition, actives largely listed as inhibitors; 310,000 tested, 0.63% active; AID 720579; calls by dose curve; tested in A549 cells; note: potency is the fitted concentration of half-maximal effect; nearly all actives have a fitted effect of over 35% in size
HCMV inh: inhibitors of human cytomegalovirus; HFF cells, HCMV-luciferase reporter, 72 h; active compounds read low; activity change, negative = inhibition, % at 57.5 µM; 410,000 tested, 4.5% active; in the data active = activity change below about -60%; inconclusive = no clear call, values can overlap the other calls; inactive = above about -39%
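Inhibition of viral replication was scored as loss of reporter luminescence in HFFs infected with HCMV-luciferase (MOI 1 PFU/cell) for 72 h; compounds tested at 2 doses, normalized to buffer and Salinomycin controls.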
Marburg entry inh: inhibitors of Marburg virus binding or cell entry; Potency, µM (highest dose often 37.8 µM), for inactives: at the top dose activity change, negative = inhibition, actives largely listed as inhibitors; Marburg virus pseudotyped entry inhibition, cell reporter; 300,000 tested, 1.8% active; AID 540276; calls by dose curve; tested in HEK293 cells; note: potency is the fitted concentration of half-maximal effect
HCV inh: blocks hepatitis C virus; Huh7.5.1 HCVcc-Cre infection, luciferase reporter, 44 h; Potency, µM (highest dose often 41.8 µM), without a hit: at the highest dose activity change, negative = inhibition, most hits filed as inhibitors; 340,000 tested, 3.4% active; active = well fitted inhibition curve with a large enough effect; inconclusive = small, poorly fitted or top-dose-only effect, or another doubt; inactive = no such curve, though single readings can be large or run the other way; note: potency is the fitted concentration of half-maximal effect
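After 44 h co-culture of compound, cells and HCVcc-Cre (~0.5 moi), substrate is added for 15 min at room temperature and luciferase measured over 15 sec. Cells were seeded at 1,000/well and pre-cultured 4 h.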
Numbers without * were called inactive; i = inactive; ? = inconclusive; nt = no result shown; + = active, no number; [ ] = another dose, or the depositor's remark. % is set by controls: 0 for no effect and ±100 for the full control effect.

SMILES	Vaccinia Venus	LASV entry inh	VACV mCherry inh	HCMV inh	Marburg entry inh	HCV inh
Cc1cccc(-c2nc(CSCC(=O)N3CCN(c4cccc(C)c4C)CC3)c(C)o2)c1	-9.5%	7.1%[46.1 µM]	-7.6%	-64.9*	nt	nt
O=C(C[n+]1cccc2cccc(O)c21)c1ccc(Br)cc1	-2.6%	nt	-12.6%	nt	nt	nt
CN(C)c1ccc(/C=C/c2ccnc3ccc([N+](=O)[O-])cc23)cc1	40.6%	nt	-13.7%	nt	nt	nt
Cc1ccc(-c2nc3ccccc3[nH]2)cc1NC(=O)COc1ccccc1[N+](=O)[O-]	-13.2%[7.34 µM]	?	-20.6%[7.34 µM]	-87.6*	-17.3%[46.1 µM]	nt
COc1ccc(C(=O)N2CCN(c3ccc(NC(=O)c4cccs4)cc3)CC2)cc1	-14.7%	0.8%	-1.5%	-67.8*	-23.7%	?
CCOC(=O)c1[nH]c(C)c(CCC(=O)NCc2ccc(CC)cc2)c1C	-10.5%	-28.1%[46.1 µM]	-6.3%	-0.3	nt	nt
CCN(CC(=O)NCc1ccc(F)cc1)C(=O)CN1CCN(c2cc(Cl)ccc2C)CC1	-12.9%	-0.7%	-17.2%	38.0	-23.4%[46.1 µM]	6.31µM*
CCOc1ccccc1CN1CCc2nc(N3CCN(c4ccccc4F)CC3)ncc2C1	?	-18.2%[46.1 µM]	-27.6%	-64.1*	nt	nt
O=C(c1ccccc1)c1sc(N2CCCCCC2)nc1-c1ccccc1	?	-15.3%	nt	-14.8	-23.2%	?
Cn1c(=O)n(CC(=O)O)c(=O)c2c1nc1n2CCCN1CCc1ccccc1	nt	nt	nt	-12.9	nt	7.2%
Oc1c(C(c2ccc(Cl)cc2)N2CCCC2)cc(Cl)c2cccnc12 (centres undefined)	?	nt	12.6µM*	?	nt	?
O=C1c2ccccc2C(=O)N1CC(=O)N1c2ccccc2Sc2ccc(C(F)(F)F)cc21	-14.2%	0.1%	-12.3%	-1.4	11.8%	11.5%
O=C(Nc1ccccc1F)c1ccc(COc2ccc(Cl)cc2Cl)o1	2.6%	?	-3.5%	16.9	-15.2%[46.1 µM]	?
CCOC(=O)C1(CCOc2ccccc2)CCN(Cc2cccc(OCCO)c2)CC1	-9.0%	-17.3%	-16.9%	61.8	?	-23.2%
CCOC(=O)NNc1ccccc1	3.4%	-0.3%	-24.1%	34.8	?	14.0%
CCCCCSc1cc(O)c(C(CNC)C(C)C)cc1OC (centres undefined)	-9.6%	?	-23.9%	-4.2	18.4µM*	?
COc1ccc(N2CCN(c3ncnc4onc(C)c34)CC2)cc1	-17.7%[7.34 µM]	7.7%[46.1 µM]	-16.9%[7.34 µM]	-69.4*	nt	nt
Cc1cc(OCC(=O)NC2CC(C)(C)NC(C)(C)C2)c(C)cc1Br	-16.3%	-11.4%	-26.5%	-39.2	?	10µM*
CCN(CC)CCNC(=O)c1cc2c(s1)-c1ccccc1SC2	nt	nt	nt	-71.9*	nt	11.2µM*
COc1cc(C2CC(=O)c3cnc(N4CCN(Cc5ccccc5)CC4)nc3C2)cc(OC)c1OC (centres undefined)	-13.9%	23.1µM*	?	38.4	?	?
c1ccc2c(-c3ccc4nncn4c3)cncc2c1	-21.1%	nt	-7.9%	-70.3*	nt	nt
COc1ccc(CNC(=O)c2nc(SCc3ccc(C)cc3)ncc2Cl)cc1	-24.2%	?	-23.3%	-69.6*	15.0%[46.1 µM]	nt
COc1ccccc1N1CCN(C2CCN(S(=O)(=O)c3ccc4ccccc4c3)CC2)CC1	nt	?	nt	?	?	14.1µM*
O=C(/C=C/c1ccccc1Cl)NCc1cccs1	-12.3%	18.4µM*	-11.5%	37.3	14.0%	?
CSc1nc2sc3c(c2c(=O)[nH]1)CC[C@@H](C)C3	nt	nt	nt	nt	22.7%	nt
SMILES	Vaccinia Venus	LASV entry inh	VACV mCherry inh	HCMV inh	Marburg entry inh	HCV inh
COc1ccc(Nc2ncnc3ccc(Br)cc23)cc1OC	-21.4%	-15.3%	?	nt	?	?
Cc1cc(C)c(Cn2c(=O)n(CCC(=O)NCCc3ccccc3)c(=O)c3ccccc32)c(C)c1	18.7%	0.7%[46.1 µM]	4.5%	9.1	-23.7%[46.1 µM]	nt
CCOc1cc2[nH]c(=S)n(C3CCN(Cc4ccccc4)CC3)c(=O)c2cc1OCC	-3.8%	10.5%[46.1 µM]	-22.1%	36.9	20.3%[46.1 µM]	4.5%
Cc1cc(-c2ccc(S(=O)(=O)Nc3ccc(Cl)cc3C)cc2)on1	-26.0%	-27.3%[46.1 µM]	-24.3%	-77.7*	nt	nt
Cc1cccnc1NC(=O)c1ccccc1-c1ccccc1C(=O)Nc1ncccc1C	1.9%	7.31µM*	i	-7.4	3.7%	10.7%
CCOC(=O)c1c(NC(=O)CN2CCN(S(=O)(=O)c3cc(Cl)ccc3Cl)CC2)sc(C(=O)N(C)C)c1C	nt	nt	nt	-90.0*	nt	11.2µM*
COCCNC(=O)COC(=O)C1=Cc2ccccc2OC1	-14.3%	-6.2%[46.1 µM]	i	-27.2	?	12.6µM*
Cc1cc(-c2ccc(C)c(S(=O)(=O)NCC3CCN(Cc4ccc(F)cc4)CC3)c2)on1	?	?	?	?	?	8.91µM*
CCOc1ccc(-c2c(C)n(-c3ccc(OCC)cc3)c3[n+]2CCCCC3)cc1	-18.1%	?	-19.7%	-94.8*	?	2.51µM*
CCOC(=O)N1CCN(c2ncc3c(n2)CC(c2ccc(Cl)cc2)CC3=O)CC1 (centres undefined)	-12.2%	?	-15.2%	-103.5*	-5.9%[46.1 µM]	nt
Cc1cccc(C)c1NC(=O)Cn1c(SCC(=O)NCc2ccccc2)nc2ccccc21	-1.9%	-6.8%[46.1 µM]	-13.7%	-4.9	nt	nt
Cc1ccc(C(=O)Nc2ccc(S(=O)(=O)N3CCCC3)cc2)o1	-7.6%	-6.4%	-8.7%	16.6	0.7%	-3.3%
CCN(C(=O)Cn1c(SCC(=O)Nc2ccc(OC)cc2)nc2ccccc21)c1cccc(C)c1	-6.3%	?	-18.0%	2.9	nt	nt
COc1cccc(Cn2c(=O)n(Cc3ccccc3)c(=O)c3c2c2cc(OC)ccc2n3C)c1	3.1%	2.0%[46.1 µM]	2.4%	16.5	nt	nt
O=C(COC(=O)c1cc([N+](=O)[O-])ccc1N1CCOCC1)Nc1ccc(Cl)cn1	28.2µM*	-2.8%	?	-102.0*	?	?
Cc1cc2nc(-c3ccc(SCC(=O)Nc4ccc5c(c4)OCCO5)nc3)[nH]c2cc1C	-12.3%	-15.9%	i	-68.3*	?	-18.9%
CC(=O)c1cccc(NC(=O)C(C)OC(=O)c2ccc(S(C)(=O)=O)c([N+](=O)[O-])c2)c1 (centres undefined)	-16.6%	nt	-7.5%	nt	nt	nt
CC(C)(C)S(=O)N1C[C@H]2CC(=O)C(CCO)=C2[C@@H]1CCO (some centres undefined)	nt	nt	nt	16.3	nt	nt
CC(=O)NC(NC(=S)Nc1ccc(N=Nc2ccccc2)cc1)C(Cl)(Cl)Cl (centres undefined)	14.1µM*	?	12.6µM*	-26.5	?	7.08µM*
CCOc1ccc(-c2nnc(SCC(=O)NCCc3ccccc3)nc2-c2ccc(OCC)cc2)cc1	-14.5%	?	-21.7%	-9.0	nt	nt
COc1cccc2c1cc1c(=O)n(CC(=O)NCc3ccc(C)o3)nc(C)n12	-7.1%	nt	-14.2%	39.1	22.7%[46.1 µM]	nt
O=C(OCc1ccccc1)c1cc(S(=O)(=O)N2CCCCC2)ccc1N1CCOCC1	-16.4%	?	-1.7%	-23.1	?	?
COc1cc2c(cc1NC(=O)c1ccc(C(C)(C)C)cc1)CCCC2	5.0%	1.41µM*	10µM*	-90.3*	4.47µM*	?
O=S(=O)(Nc1ccc(-c2csc(-c3ccccc3)n2)cc1)c1ccccc1	-17.5%	3.2%	?	-17.3	?	?
Clc1ccc(-c2cn(-c3ccc(Cl)cc3)c3[n+]2CCCCC3)cc1	-10.3%	21.1%	-5.5%	?	?	1.4%
CCOC(=O)CCCN1C(=O)CCn2nc(-c3cn(C)c4ccccc34)cc21	-13.0%	-18.9%[46.1 µM]	-12.2%	-7.7	?	nt
